Data: PubChem BioAssay
Activity calls are given as the source filed them.

How the values were obtained:
[1] = test system: XIP peptide (Xip251-270) binding; test: small-molecule binders of XIP peptide, primary screen, biochemical, small-molecule microarray, fluorescence 635/667 nm, 0.1 µg/mL protein (AID 1182); settings: fluorescent protein binding, 635 nm, higher = more signal, called active from +8 up or from −8 down
XIP peptide (Xip251-270) = test: small-molecule binders of XIP peptide, primary screen, biochemical, small-molecule microarray, fluorescence 635/667 nm, 0.5 µg/mL protein (AID 1183); settings: small-molecule microarray binding, fluorescence 635 nm; higher = more signal
[2] = Plasmodium falciparum growth inhibition, primary screen, strain 3D7, DAPI fluorescence, 100 nL (AID 1184);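 note: parasites grown inside human red blood cells in medium with human serum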; settings: P. falciparum 3D7 growth, 3 d, higher = more signal
[3] = target: Homeobox protein Hox-A13 (Mus musculus) (UniProt Q62424); test: inhibitors of HoxA13-DNA binding, primary screen, biochemical, fluorescence polarization, labeled oligonucleotide (AID 1185); settings: 15 min, higher = more signal, called active from +8 up or from −8 down
Chain of Homeobox protein Hox-A13 (Mus musculus) (Q62424 whole entry, looked up): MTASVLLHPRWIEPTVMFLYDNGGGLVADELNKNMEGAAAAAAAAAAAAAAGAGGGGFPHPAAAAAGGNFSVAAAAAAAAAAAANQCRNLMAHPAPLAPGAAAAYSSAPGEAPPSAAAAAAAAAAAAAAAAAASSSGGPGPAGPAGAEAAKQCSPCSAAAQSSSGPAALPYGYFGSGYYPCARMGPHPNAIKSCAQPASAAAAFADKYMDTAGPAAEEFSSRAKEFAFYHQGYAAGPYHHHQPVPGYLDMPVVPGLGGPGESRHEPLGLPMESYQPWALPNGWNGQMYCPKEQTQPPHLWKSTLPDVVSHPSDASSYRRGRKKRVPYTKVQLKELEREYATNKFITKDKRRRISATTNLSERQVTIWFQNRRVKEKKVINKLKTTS

Row | Structure (SMILES) | composite z-score [1] | composite z-score (XIP peptide (Xip251-270)) | z-score [2] | z-score [3]
1 | CC(C)=CCCC(C)=CCON=C1C[C@@H](O)[C@@H](O)[C@@H]2[C@@H]3C(=O)N(c4cccc(Oc5ccccc5)c4)C(=O)[C@@H]3CC[C@@H]12 | 0.188 (inactive) | 0.352 | -1.58 | -3.76 (inactive)
2 | CO[C@@H]1COC(=O)[C@@H]2CCCN2C(=O)[C@@H](C)COC(=O)CC=C[C@H]1C | 0.523 (inactive) | 0.569 | 0.442 | -0.236 (inactive)
3 | COC(=O)CC=C[C@@H](C)[C@@H](C=NO[C@@H](C)c1cn([C@H](CO)Cc2ccccc2)nn1)NS(=O)(=O)c1ccc(C)cc1 | -0.294 (inactive) | 0.464 | 0.281 | -4.93 (inactive)
4 | CCOC(=O)[C@H](CC(C)C)NC(=O)CCC1CC(OC(=O)NCc2cccc3ccccc23)CC2(CCCC(COC(=O)NCCc3ccc(Cl)cc3)O2)O1 (some centres undefined) | -0.0551 (inactive) | 0.111 | -1.61 | -4.02 (inactive)
5 | CCOC(=O)[C@H](Cc1ccccc1)NC(=O)CCC1CC(OC(=O)NCCc2ccc(F)cc2)CC2(CCCC(COC(=O)NCCCN3CCCC3=O)O2)O1 (some centres undefined) | 0.414 (inactive) | 0.701 | -1.6 | -2.25 (inactive)
6 | C=CC[C@@H]1C=C[C@H](ON=C[C@@H](C)[C@H](OCc2ccccc2)C(C)C)[C@@H](CO)O1 | 0.142 (inactive) | 0.256 | 0.395 | -4.51 (inactive)
